Assay results as given in PubChem BioAssay AID720519 (National Center for Advancing Translational Sciences (NCATS), 2013).
Records with an inconclusive call do not appear. The source made the active and inactive calls. Calls follow the shape of the dose curve; as a rule, active = well fitted activation curve with a large enough effect; inconclusive = small, poorly fitted or top-dose-only effect; inactive = flat fitted curve, though single readings scatter.

Experiment: qHTS for Inhibitors of Cell Surface uPA Generation: Confirmatory Assay for Cherry-picked Compounds
Details: cell surface uPA activity generation, qHTS confirmation; series mostly up to 115 µM
Method in brief: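 RAW 264.7 cells at 4000/well, incubated overnight, then treated with compounds. After 24 h at 37 C, viability was read by ATPlite luminescence. An increase in signal indicates blocked uPA-dependent LF entry.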

Potency, inactive:
CCN(CC)CCCNC(=O)c1cn(C)c(=O)c2c1c1ccccc1n2C
COC(=O)CSc1nc(N2CCOCC2)c2c(c1C#N)CCCC2
CCNc1nc(Nc2ccc(C)c(Cl)c2)c2cnn(C)c2n1
CSCC[C@H](NC(=O)[C@H](Cc1ccccc1)n1c(=O)[nH]c2ccccc2c1=O)C(=O)N1CCC[C@@H]1C(=O)O
Clc1ccc(-c2nc3ccccn3c2CN2CCSCC2)cc1
COc1cc2oc(=O)ccc2cc1[C@H](O)[C@@H](O)C(C)(C)O
O=C1NC(CCc2ccccc2)C(=O)N1Cc1ccccc1Cl (stereo not drawn)
COc1cccc(NC(=O)N2C3CCCC2CC(NC(C)=O)C3)c1 (stereo not drawn)
CC1(CC(=O)N/N=C/c2cc(Br)c(O)cc2O)OCCO1
O=C(NCc1ccc(F)cc1)c1cc(S(=O)(=O)N2CCCCC2)ccc1N1CCOCC1
COc1ccc(C(=O)CC(=O)C(=O)Nc2ccccc2)cc1
CC(=O)[C@@]1(O)[C@H](C)CC2C3CC=C4CC(OP(=O)(O)O)CC[C@]4(C)C3CC[C@@]21C (stereo partly drawn)
COc1ccc(CNC(=O)C2(CC3CC(c4ccccc4)=NO3)CCNCC2)cc1 (stereo not drawn)
CCn1c2ccccc2c2n[nH]c(=S)nc21
O=C(CCCC(=O)N1CCN(c2ccccc2F)CC1)c1ccccc1
CSc1nc(N)nc2c1ncn2CC(=O)NCC1CCCO1 (stereo not drawn)
COC(=O)C1C(=O)c2c([nH]c(C(=O)OC3CCCCC3)c2C)CC1C (stereo not drawn)
CC1=CC(C)C(C[N+]2(C)CCCCC2)C(C)C1 (stereo not drawn)
